# Target: MARCH9
# Test: pooled miR-30 sensor sort-seq; sequence = guide strand
# Conditions: shRNA
# Further: reference of the scale not given here.
row,Sequence,sensor-assay potency score (higher = more potent)
1,TTGTCCAGCTGGTACCTCCAGC,-0.754
2,TGCAAGATTGTATAACCGCAGC,-1.34
3,TATGGCAGCAATCTGGACCTTC,-0.025

# Target: MAST4
# Test: as above
# Conditions: shRNA
row,Sequence,sensor-assay potency score (higher = more potent)
1,TTCTGTGCTTTCTAATCGCTGC,0.164
2,TTTCTTTCGGAGGTAATCGATG,-1.18
3,TAACTGATGCAACTTCTCCTGG,-0.165
4,TTCACATCGGAGAAGCTCCTTG,-0.392
5,TTTGCTTTTCACCAACAGCGGA,-0.849
6,TATACTTCAGTGATTTTCCAGG,-0.751
7,TTGCTAATCAATTTAATCGTTT,-0.519
8,TTGCCTATTAAGCTTTTCCGGT,-0.995
9,TTTGTCCACAGAGTCTTCCTTC,0.0254
10,TAGGTAGTAAAATTCTTCCGGA,0.168
11,TTGGCCTTCAGCTTGTCGCGGT,0.119
12,TTGCTTTTCACCAACAGCGGAC,-0.756

# Target: MATR3
# Test: as above
# Conditions: shRNA
row,Sequence,sensor-assay potency score (higher = more potent)
1,TATACCAACAGGAACATTGGGC,0.454
2,TTCACTTGTATCTTTGTTGGGA,0.73
3,TTGCTTTTGATCAAACTTCTGA,-0.275
4,TTCGGTTGAACTCTCAGTCTTC,0.606
5,TTTCTCACCATCTTCACCGGAC,-0.137
6,TAAGCTTTTTCTTTGCTGCTGC,0.692
7,TTGATCAAACTTCTGATCTGGC,0.816
8,TTGAACTCTCAGTCTTCTGGGA,0.368
9,TATTCTTTGCAACTTCTTCATT,-0.992
10,TTCTTGTTCTTTACCTTCGGTT,-0.715
11,TTTCTCAGACAGGTCAACCTTC,0.61
12,TTGTGTAATAATCCACTGCGGC,-0.905

# Target: MBD3
# Test: as above
# Conditions: shRNA
row,Sequence,sensor-assay potency score (higher = more potent)
1,TTCTTCTCCCAGAAGAGCTGGC,-0.362
2,TCGTCGTCGTCCTCAGCGCAGG,-1.74
3,ATCTTGCTCATCAGCATCTTGC,-1.63
4,TCGCTCTTGACCTTGTTGCTGG,-0.788
5,TAATCTTGGTCACCGGCTGCTT,-0.615
6,TTGGGGAGGTCCATGGTCTTGA,-0.977
7,TCGTCGGTCACCATGAAGGCTT,-0.866
8,TTGCTGCGGAACTTCTTCCCGC,-0.815
9,TTGAAGATGGACGCCGTCTGGC,-0.445
10,TTGCTCATCAGCATCTTGCCCG,-0.234
11,TTGGTAATCTTGGTCACCGGCT,-0.729
12,ATCAGCATCTTGCCCGTGCGGA,-0.991
